We go through 30 molecules from the supplement of paper PMC13380429.

A number with no mark means an inactive call.

In this experiment the test system is Vero E6 infected with SARS-CoV-2. Briefly: inhibition of SARS-CoV-2 cytopathic effect; higher = more antiviral protection, active = above 15. The following applies: 48 h.

For the molecule `COc1ccccc1N1CCN(CCCNc2cc(=O)n(C)c(=O)n2C)CC1` [urapidil], the “inhibition of SARS-CoV-2 cytopathic effect” value (shortened to “inhibition”) is, setting by setting: (1 nM) 0.14%; (8.33 nM) -1.36%; (100 nM) -0.45%; (833.33 nM) 2.04%; (10000 nM) -0.1%.

`Oc1ccc2c3c1O[C@H]1c4[nH]c5ccccc5c4C[C@@]4(O)[C@@H](C2)N(CC2CC2)CC[C@]314` [naltrindole]: the “inhibition” value was 1.74% (1 nM); 3.59% (8.33 nM); 1.09% (100 nM); 0.82% (833.33 nM); -3.58% (10000 nM).

As for `CCN(CC)CC#CCOC(=O)C(O)(c1ccccc1)C1CCCCC1` (stereo not given) [oxybutynin], the “inhibition” value was -1.83% (1 nM); -0.13% (8.33 nM); -0.11% (100 nM); 0.84% (833.33 nM); 8.9% (10000 nM).

For `CN(C/C=C/C#CC(C)(C)C)Cc1cccc2ccccc12` [terbinafine], the “inhibition” value by setting is: (1 nM) 5.77%; (8.33 nM) 2.3%; (100 nM) 8.59%; (833.33 nM) 6.27%; (10000 nM) 8.15%.

Turning to `CCCCN(Cc1ccc(C(=O)NO)cc1)C(=O)Nc1ccccc1` [nexturastat-A], the “inhibition” value (1 nM) is 0.96%; the “inhibition” value (8.33 nM) was 0.67%; the “inhibition” value (100 nM) was -0.8%; the “inhibition” value (833.33 nM) was -3.85%; the “inhibition” value (10000 nM) was -13.9%.

`CCOC(=O)Nc1ccc(NCc2ccc(F)cc2)nc1N` [flupirtine]: the “inhibition” value is 0.67% (1 nM); 0.58% (8.33 nM); -1.4% (100 nM); 0.07% (833.33 nM); 1.37% (10000 nM).

Regarding `NC1(Cc2ccc(Cl)cc2)CCN(c2ncnc3[nH]ccc23)CC1`, the “inhibition” value by setting is: (1 nM) -1.05%; (8.33 nM) 0.05%; (100 nM) -0.65%; (833.33 nM) 0.89%; (10000 nM) -9.28%.

With `O=C(O)CNC(=O)c1ccccc1I` [2-iodohippuric-acid], the “inhibition” value reads like this: (1 nM) 3.32%; (8.33 nM) 2.66%; (100 nM) 0.05%; (833.33 nM) 0.88%; (10000 nM) 0.58%.

In the case of `CN(CCOc1ccc(C[C@H](Nc2ccccc2C(=O)c2ccccc2)C(=O)O)cc1)c1ccccn1`, the “inhibition” value is 2.1% (1 nM); 2.86% (8.33 nM); 0.52% (100 nM); 0.58% (833.33 nM); -1.74% (10000 nM).

For the molecule `Cc1nccn1CC1CCc2c(c3ccccc3n2C)C1=O` (stereo not given) [ondansetron], the “inhibition” value runs as follows: (1 nM) 3.14%; (8.33 nM) 0.05%; (100 nM) -1.38%; (833.33 nM) -1.32%; (10000 nM) 3.44%.

Consider `COc1cc(-c2cc(-c3cccc(O)c3)cnc2N)cc(OC)c1OC`, for which the “inhibition” value was -0.86% (1 nM); -1.83% (8.33 nM); -1.83% (100 nM); 1.55% (833.33 nM); 2.09% (10000 nM).

In the case of `Cc1nc2ccc(NC(=O)Nc3ccnc4cccnc34)cc2o1`, the “inhibition” value reads like this: (1 nM) 0.35%; (8.33 nM) 0.06%; (100 nM) 2.76%; (833.33 nM) -0.56%; (10000 nM) -0.97%.

Take `O=C(O)C1CN(Cc2ccc(-c3nc4cc(Cc5ccccc5F)ccc4s3)c(F)c2)C1`: the “inhibition” value runs as follows: (1 nM) 1.34%; (8.33 nM) 1.1%; (100 nM) 2.02%; (833.33 nM) 0.03%; (10000 nM) 1.58%.

In the case of `OC[C@H]1O[C@H](O[C@]2(CCl)O[C@H](CCl)[C@@H](O)[C@@H]2O)[C@H](O)[C@@H](O)[C@H]1Cl` [sucralose], the “inhibition” value is, setting by setting: (1 nM) 0.95%; (8.33 nM) 0.58%; (100 nM) 0.66%; (833.33 nM) -0.54%; (10000 nM) -0.48%.

For the molecule `COCCNC(=O)COc1ccc(OCCNC[C@H](O)COc2ccccc2)cc1`, the “inhibition” value runs as follows: (1 nM) 0.49%; (8.33 nM) 1.84%; (100 nM) -1.53%; (833.33 nM) -1.02%; (10000 nM) -6.62%.

Regarding `Cc1ccc2c(c1)C1(CCN(CCc3nc(-c4ccccc4)oc3C)CC1)OC(=O)N2`, the “inhibition” value reads like this: (1 nM) 1.69%; (8.33 nM) 4.93%; (100 nM) 0.82%; (833.33 nM) -0.79%; (10000 nM) -7.82%.

For the molecule `CC(C)[C@H](CO)Nc1nc(Nc2cccc(Cl)c2)c2ncn(C(C)C)c2n1` [purvalanol-A], the “inhibition” value was -1.59% (1 nM); -0.55% (8.33 nM); -0.26% (100 nM); 2.68% (833.33 nM); -2.25% (10000 nM).

As to `CCC(CO)(C(=O)OC1CC2CCC(C1)[N+]2(C)C)c1ccccc1` (stereo not given) [troventol], the “inhibition” value is, setting by setting: (1 nM) 1.78%; (8.33 nM) 6.67%; (100 nM) 0.13%; (833.33 nM) -1.03%; (10000 nM) 2.53%.

For the molecule `CC(C)NCC(O)c1ccc2ccccc2c1` (stereo not given) [pronethalol], the “inhibition” value was 0.73% (1 nM); 1% (8.33 nM); -0.07% (100 nM); 0.3% (833.33 nM); -1.64% (10000 nM).

Turning to `COC(=O)C[C@](O)(CCCC(C)(C)O)C(=O)O[C@@H]1C(OC)=C[C@]23CCCN2CCc2cc4c(cc2[C@H]13)OCO4` [homoharringtonine], the “inhibition” value was 1.04% (1 nM); 2.85% (8.33 nM); 26.2% (active) (100 nM); 4.43% (833.33 nM); -23.7% (10000 nM).

For the molecule `CC(C(=O)O)c1cccc(C(=O)c2ccccc2)c1` (stereo not given) [ketoprofen], the “inhibition” value (1 nM) is -0.91%; the “inhibition” value (8.33 nM) is -0.62%; the “inhibition” value (100 nM) was -0.91%; the “inhibition” value (833.33 nM) was -0.03%; the “inhibition” value (10000 nM) was -0.97%.

As for `C[N+]12CCC(CC1)C(OC(=O)C(O)(c1ccccc1)c1ccccc1)C2` (stereo not given) [clidinium], the “inhibition” value was -2.04% (1 nM); 1.76% (8.33 nM); -0.23% (100 nM); 0.86% (833.33 nM); -1.97% (10000 nM).

On to `COc1c(C)c2c(c(O)c1C/C=C(\C)CCC(=O)O)C(=O)OC2` [mycophenolic-acid], for which the “inhibition” value was -0.65% (1 nM); -1.16% (8.33 nM); 0.96% (100 nM); 2.06% (833.33 nM); 12.9% (10000 nM).

As for `COc1ccc2c(C)nc(Nc3nc(C)c(C)c(O)n3)nc2c1` [madrasin], the “inhibition” value (1 nM) was -1.29%; the “inhibition” value (8.33 nM) was 0.26%; the “inhibition” value (100 nM) was 1.24%; the “inhibition” value (833.33 nM) is 0.66%; the “inhibition” value (10000 nM) was 30.8% (active).

In the case of `NC(=O)Cc1cccc(C(=O)c2ccccc2)c1N` [nepafenac], the “inhibition” value was -0.09% (1 nM); 1.07% (8.33 nM); -0.56% (100 nM); -1.36% (833.33 nM); -2.65% (10000 nM).

On to `CN(C)CCCN1c2ccccc2CCc2ccccc21` [imipramine], for which the “inhibition” value reads like this: (1 nM) -4.38%; (8.33 nM) 1.76%; (100 nM) -1.33%; (833.33 nM) -2.74%; (10000 nM) -4.2%.

Turning to `O=S(=O)(O)c1cc(I)c(O)c2ncccc12` [chiniofon], the “inhibition” value was -0.29% (1 nM); -0.47% (8.33 nM); -0.93% (100 nM); 3.44% (833.33 nM); -0.39% (10000 nM).

Take `CCCc1cc(C(N)=S)ccn1` [protionamide]: the “inhibition” value is -1.61% (1 nM); 2.36% (8.33 nM); 1.7% (100 nM); 3.81% (833.33 nM); -1.88% (10000 nM).

Take `[NH-]c1c[n+](N2CCOCC2)no1` [linsidomine]: the “inhibition” value runs as follows: (1 nM) 0.45%; (8.33 nM) 3.55%; (100 nM) 0.57%; (833.33 nM) -0.32%; (10000 nM) 1.99%.

For the molecule `O=C(O)c1cc(N2N=C(C(F)(F)F)/C(=C/c3ccc(-c4ccccc4)o3)C2=O)ccc1Cl`, the “inhibition” value runs as follows: (1 nM) 0.12%; (8.33 nM) 1.11%; (100 nM) 0.66%; (833.33 nM) 0.57%; (10000 nM) 3.69%.
